This passage reports residual bioluminescent signal results from the supplement of paper PMC11628255, “Interference of metal ions on the bioluminescent signal of firefly, Renilla, and NanoLuc luciferases in high-throughput screening assays” (Frontiers in Chemistry, 2024).

± gives the standard deviation of the averaged measurements.

The assay concerns firefly luciferase (FLuc). Put plainly: residual bioluminescent signal relative to negative (DMSO) control; higher = less interference (more residual luciferase signal). As to the method:
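Purified luciferase (FLuc 10 nM + 10 uM D-luciferin; NLuc 10 pM + 10 uM furimazine; RLuc 50 pM + 2 uM coelenterazine) in 384-well plates; metal salt pre-incubated with enzyme 10 min at RT, substrate added and luminescence read after 10 min. Signal normalised to plate DMSO negative control (% N_VALUE = x/mean neg *100); triplicate wells at 0.01, 1 and 5 mM salt.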

Where [1] appears, read: metal salt concentration 0.01 mM, HEPES conditions (100 mM HEPES, 5 mM MgSO4, 10 uM ATP, pH 7.5).
The mark [2] stands for this setting: metal salt concentration 0.01 mM, screening conditions (0.5 mM Tris, 50 mM glycine, 0.5 mM EDTA, 5 mM MgSO4, 10 uM ATP, pH 7.6).
Where [3] appears, read: metal salt concentration 1 mM, HEPES conditions (100 mM HEPES, 5 mM MgSO4, 10 uM ATP, pH 7.5).
Setting [4] is: metal salt concentration 1 mM, screening conditions (0.5 mM Tris, 50 mM glycine, 0.5 mM EDTA, 5 mM MgSO4, 10 uM ATP, pH 7.6).
Setting [5] is: metal salt concentration 5 mM, HEPES conditions (100 mM HEPES, 5 mM MgSO4, 10 uM ATP, pH 7.5).
Where [6] appears, read: metal salt concentration 5 mM, screening conditions (0.5 mM Tris, 50 mM glycine, 0.5 mM EDTA, 5 mM MgSO4, 10 uM ATP, pH 7.6).

On to `O=[N+]([O-])[O-].O=[N+]([O-])[O-].[Zn+2]` [zinc nitrate], for which the residual bioluminescent signal runs as follows: under setting [1], 3.8 ± 1.2%; under setting [2], 81.5 ± 7.4%; under setting [3], 1.49 ± 0.85%; under setting [4], 0.817 ± 0.28%; under setting [5], 1.09 ± 0.85%; under setting [6], 0.316 ± 0.079%.

Regarding `O=[N+]([O-])[O-].O=[N+]([O-])[O-].[Cu+2]` [copper(II) nitrate], the residual bioluminescent signal by setting is: under setting [1], 2.58 ± 1%; under setting [2], 108 ± 11%; under setting [3], 0.407%; under setting [4], 0.712 ± 0.4%; under setting [5], 0.95 ± 0.62%; under setting [6], 0.553 ± 0.32%.

Consider `O=[N+]([O-])[O-].O=[N+]([O-])[O-].O=[N+]([O-])[O-].[Al+3]` [aluminium nitrate], for which the residual bioluminescent signal runs as follows: under setting [1], 78.9 ± 7.9%; under setting [2], 75.8 ± 6%; under setting [3], 0.679 ± 0.47%; under setting [4], 0.343 ± 0.17%; under setting [5], 0.543 ± 0.23%; under setting [6], 90.5 ± 5.5%.

For `O=[N+]([O-])[O-].O=[N+]([O-])[O-].[Ca+2]` [calcium nitrate], the residual bioluminescent signal came to 70 ± 9.6% under setting [1]; 75.6 ± 6.7% under setting [2]; 67.2 ± 14% under setting [3]; 60.2 ± 8.9% under setting [4]; 29.2 ± 2.8% under setting [5]; 24.5 ± 3.4% under setting [6].

Consider `O=[N+]([O-])[O-].[Na+]` [sodium nitrate], for which the residual bioluminescent signal by setting is: under setting [1], 90 ± 7.6%; under setting [2], 79.1 ± 6.3%; under setting [3], 72.4 ± 18%; under setting [4], 71.7 ± 2.9%; under setting [5], 60 ± 13%; under setting [6], 50 ± 4.3%.

As for `O=[N+]([O-])[O-].[K+]` [potassium nitrate], the residual bioluminescent signal under setting [1] came out at 111 ± 4.3%; the residual bioluminescent signal under setting [2] is 100.2 ± 0.6%; the residual bioluminescent signal under setting [3] was 116 ± 12%; the residual bioluminescent signal under setting [4] was 98.6 ± 7%; the residual bioluminescent signal under setting [5] was found to be 86.1 ± 12%; the residual bioluminescent signal under setting [6] amounted to 65.5 ± 7.8%.

For `O=[N+]([O-])[O-].O=[N+]([O-])[O-].O=[N+]([O-])[O-].[Ga+3]` [gallium(III) nitrate], the residual bioluminescent signal came out at 86.3 ± 16% under setting [1]; 3.77 ± 5% under setting [2]; 72.6 ± 17% under setting [3]; 0.264 ± 0.091% under setting [4]; 0.679 ± 0.47% under setting [5]; 0.474 ± 0.48% under setting [6].
